# Values without a mark were called inactive. Records with an inconclusive call do not appear. A call without a number means that no potency is given here. The source made the active and inactive calls. Calls follow the shape of the dose curve; as a rule, active = well fitted curve in the direction sought with a large enough effect in the repeat runs; inconclusive = weak or mixed curves; inactive = no such curve, though single readings can be large; an effect the other way counts as inactive or inconclusive.
# Experiments:
# [1] = A CellTox Green Cytotoxicity Assay to monitor cytotoxicity in HEK293 cells - 32 hour (AID 1224881); also: nearly all actives have a fitted effect of over 40% in size; also: potency is read from the fitted curve at half-maximal effect
# In short: (§1)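 HEK293 cells, 600/well, were preincubated 5 hours and then exposed to compounds at 37 C for up to 40 hours. A cell-impermeant cyanine dye staining dead-cell DNA was read by fluorescence at 0, 8, 16, 24, 32 and 40 h time points.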
# [2] = A CellTox Green Cytotoxicity Assay to monitor cytotoxicity in HepG2 cells - 32 hour (AID 1224883); also: nearly all actives have a fitted effect of over 50% in size; also: potency is read from the fitted curve at half-maximal effect
# In short: (§2)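 HepG2 cells, 600/well, preincubated 5 h with CellTox Green dye, then exposed to Tox21 compounds in DMSO at 37 C for up to 40 h. Dead-cell DNA fluorescence read at the indicated time point.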
# [3] = A CellTox Green Cytotoxicity Assay to monitor cytotoxicity in HEK293 cells - 8 hour (AID 1224884); also: nearly all actives have a fitted effect of over 35% in size; also: potency is read from the fitted curve at half-maximal effect
# In short: as §1
# [4] = qHTS RealTime-Glo MT Cell Viability Assay in HepG2 cells - 16 hour (AID 1224885); also: nearly all actives have a fitted effect of over 50% in size; also: potency is read from the fitted curve at half-maximal effect
# In short: (§3)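 Luminescence read-out: viable HepG2 cells reduce a prosubstrate to a NanoLuc substrate, giving a signal proportional to live cell number. Reads taken at 0, 8, 16, 24, 32 and 40 h of compound exposure at 37 C.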
# [5] = qHTS RealTime-Glo MT Cell Viability Assay in HEK293 cells - 24 hour (AID 1224886); also: nearly all actives have a fitted effect of over 50% in size; also: potency is read from the fitted curve at half-maximal effect; as to activity change, negative = cytotoxicity: top concentration of the series differs between compounds
# In short: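 Nonlytic real-time viability readout: viable cells convert prosubstrate to NanoLuc substrate, giving luminescence proportional to live cell number. HEK293, 600 cells/well, compound added after 5 h, continuous culture at 37 C.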
# [6] = qHTS RealTime-Glo MT Cell Viability Assay in HEK293 cells - 8 hour (AID 1224887); also: nearly all actives have a fitted effect of over 50% in size; also: potency is read from the fitted curve at half-maximal effect; as to activity change, negative = cytotoxicity: top concentration of the series differs between compounds
# In short: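 600 cells/well were plated with the nonlytic NanoLuc/prosubstrate reagent, pre-incubated 5 h, then given 23 nL of compound in DMSO. Incubation at 37 C for 40 h, with luminescence from viable-cell-reduced substrate read repeatedly from 0 h.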
# [7] = A CellTox Green Cytotoxicity Assay to monitor cytotoxicity in HEK293 cells - 16 hour (AID 1224888); also: nearly all actives have a fitted effect of over 35% in size; also: potency is read from the fitted curve at half-maximal effect
# In short: as §1
# [8] = qHTS RealTime-Glo MT Cell Viability Assay in HepG2 cells - 0 hour (AID 1224889); also: nearly all actives have a fitted effect of over 50% in size; also: potency is read from the fitted curve at half-maximal effect
# In short: as §3
# [9] = A CellTox Green Cytotoxicity Assay to monitor cytotoxicity in HepG2 cells - 8 hour (AID 1224890); also: nearly all actives have a fitted effect of over 45% in size; also: potency is read from the fitted curve at half-maximal effect
# In short: as §2
# [10] = A CellTox Green Cytotoxicity Assay to monitor cytotoxicity in HepG2 cells - 0 hour (AID 1224882); also: nearly all actives have a fitted effect of over 35% in size
# In short: as §2
smiles,measurement,setting,value
CCNS(=O)(=O)C(F)(F)C(F)(F)C(F)(F)C(F)(F)C(F)(F)C(F)(F)C(F)(F)C(F)(F)F,Potency,[1],inactive
same,Potency,[2],inactive
same,Potency,[3],inactive
same,Potency,[4],inactive
same,Potency,[5],inactive
same,Potency,[6],inactive
same,Potency,[7],inactive
same,Potency,[8],inactive
same,Potency,[9],inactive
COP(=S)(OC)Oc1ccc([N+](=O)[O-])c(C)c1,Potency,[1],inactive
same,Potency,[2],inactive
same,Potency,[3],inactive
same,Potency,[4],inactive
same,Potency,[5],inactive
same,Potency,[6],inactive
same,Potency,[7],inactive
same,Potency,[8],inactive
Cc1c([N+](=O)[O-])cc2c(c1[N+](=O)[O-])C(C)(C)CC2(C)C,Potency,[10],inactive
same,Potency,[2],inactive
same,Potency,[4],inactive
same,Potency,[5],inactive
same,Potency,[6],inactive
same,Potency,[8],inactive
same,Potency,[9],inactive
O=C(N[C@@H]1N=C(c2ccccc2F)c2cccc3c2N(CC3)C1=O)c1cc2ccccc2[nH]1,Potency,[1],6.01 µM (active)
same,Potency,[2],19 µM (active)
same,Potency,[5],inactive
same,Potency,[6],inactive
same,Potency,[7],5.35 µM (active)
same,Potency,[8],inactive
CN(C)c1ccc(N)cc1,Potency,[10],inactive
same,Potency,[2],inactive
same,Potency,[3],inactive
same,Potency,[5],42.6 µM (active)
same,Potency,[6],24 µM (active)
same,Potency,[7],inactive
same,Potency,[8],inactive
COc1ccc2c3c1O[C@H]1[C@H](O)CC[C@H]4[C@@H](C2)N(C)CC[C@@]341,Potency,[10],inactive
same,Potency,[2],inactive
same,Potency,[3],inactive
same,Potency,[4],inactive
same,Potency,[5],inactive
same,Potency,[6],inactive
same,Potency,[7],inactive
same,Potency,[8],inactive
same,Potency,[9],inactive
Oc1ccc([C@H]2CNCc3c2ccc(O)c3O)cc1O,Potency,[2],26.8 µM (active)
same,Potency,[3],26.8 µM (active)
same,Potency,[5],inactive
same,Potency,[7],26.8 µM (active)
same,Potency,[8],inactive
same,Potency,[9],26.8 µM (active)
C#CCO,Potency,[1],inactive
same,Potency,[2],inactive
same,Potency,[3],inactive
same,Potency,[4],inactive
same,Potency,[5],inactive
same,Potency,[6],inactive
same,Potency,[7],inactive
same,Potency,[8],inactive
same,Potency,[9],inactive
CC1(C)C(C=C(Cl)Cl)C1C(=O)OC(C#N)c1ccc(F)c(Oc2ccccc2)c1 (centres undefined),Potency,[1],inactive
same,Potency,[2],inactive
same,Potency,[3],inactive
same,Potency,[5],inactive
same,Potency,[7],inactive
same,Potency,[8],inactive
same,Potency,[9],inactive
O=[N+]([O-])c1ccc(Cl)c(Cl)c1Cl,Potency,[10],inactive
same,Potency,[2],inactive
same,Potency,[3],inactive
same,Potency,[4],inactive
same,Potency,[5],inactive
same,Potency,[6],inactive
same,Potency,[8],inactive
same,Potency,[9],inactive
CN1CCc2cc(Cl)c(O)cc2[C@H]2c3ccccc3CC[C@@H]21,Potency,[1],inactive
same,Potency,[2],inactive
same,Potency,[3],inactive
same,Potency,[4],inactive
same,Potency,[6],inactive
same,Potency,[7],inactive
same,Potency,[8],inactive
same,Potency,[9],inactive
CC1=C2C[C@H]3[C@@H](CC=C4C[C@@H](O)CC[C@@]43C)[C@@H]2CC[C@]12O[C@@H]1C[C@H](C)CN[C@H]1[C@H]2C,Potency,[10],inactive
same,Potency,[2],26.8 µM (active)
same,Potency,[3],inactive
same,Potency,[4],inactive
same,Potency,[5],16.9 µM (active)
same,Potency,[7],inactive
same,Potency,[9],inactive
O=C(Nc1ccc(F)cc1F)c1cccnc1Oc1cccc(C(F)(F)F)c1,Potency,[10],inactive
same,Potency,[2],inactive
same,Potency,[4],inactive
same,Potency,[5],inactive
same,Potency,[6],inactive
same,Potency,[7],inactive
same,Potency,[8],inactive
same,Potency,[9],inactive
CN1C(=O)[C@@H](NC(=O)c2cc3ccccc3[nH]2)N=C(c2ccccc2)c2ccccc21,Potency,[1],inactive
same,Potency,[2],inactive
same,Potency,[3],inactive
same,Potency,[5],inactive
same,Potency,[6],inactive
same,Potency,[7],inactive
same,Potency,[8],inactive
same,Potency,[9],inactive
CC(=O)[O][Pb]([c]1ccccc1)([c]1ccccc1)[c]1ccccc1,Potency,[1],3.09 µM (active)
same,Potency,[2],0.871 µM (active)
same,Potency,[3],11 µM (active)
same,Potency,[4],1.55 µM (active)
same,Potency,[5],0.436 µM (active)
same,Potency,[6],3.47 µM (active)
same,Potency,[7],4.9 µM (active)
same,Potency,[9],3.89 µM (active)
Cc1cccc(Cc2cnc[nH]2)c1C,Potency,[1],inactive
same,Potency,[3],inactive
same,Potency,[4],inactive
same,Potency,[5],inactive
same,Potency,[6],inactive
same,Potency,[7],inactive
same,Potency,[8],inactive
N#CC(C#N)=NNc1cccc(Cl)c1,Potency,[1],inactive
same,Potency,[2],13.8 µM (active)
same,Potency,[5],5.49 µM (active)
same,Potency,[6],inactive
same,Potency,[7],inactive
same,Potency,[8],24.5 µM (active)
same,Potency,[9],inactive
C[C@]12Cc3cn[nH]c3C[C@@H]1CC[C@@H]1[C@@H]2CC[C@@]2(C)[C@H]1CC[C@]2(C)O,Potency,[1],inactive
same,Potency,[3],inactive
same,Potency,[4],inactive
same,Potency,[6],inactive
same,Potency,[7],inactive
same,Potency,[8],inactive
same,Potency,[9],inactive
c1csc(-c2ccc(-c3cccs3)s2)c1,Potency,[10],inactive
same,Potency,[2],inactive
same,Potency,[3],inactive
same,Potency,[4],inactive
same,Potency,[5],inactive
same,Potency,[6],inactive
same,Potency,[7],inactive
same,Potency,[8],inactive
C=CCOC(=O)c1ccccc1N,Potency,[2],inactive
same,Potency,[3],inactive
same,Potency,[4],inactive
same,Potency,[5],inactive
same,Potency,[7],inactive
same,Potency,[8],inactive
CCC(C)Br (centres undefined),Potency,[1],inactive
same,Potency,[2],inactive
same,Potency,[4],inactive
same,Potency,[5],inactive
same,Potency,[6],inactive
same,Potency,[7],inactive
same,Potency,[8],inactive
same,Potency,[9],inactive
Oc1ccc2[nH]cc(CCCCN3CC=C(c4ccccc4)CC3)c2c1,Potency,[10],inactive
same,Potency,[2],23.9 µM (active)
same,Potency,[3],inactive
same,Potency,[4],inactive
same,Potency,[5],19 µM (active)
same,Potency,[6],8.49 µM (active)
same,Potency,[7],inactive
same,Potency,[8],inactive
same,Potency,[9],inactive
CC(=O)[O-].CC(=O)[O-].CC(=O)[O-].[Sb+3],cytotoxicity increase,[1],3.11% [at 2.72 µM]
same,cytotoxicity increase,[2],-22.1% [at 2.72 µM]
same,cytotoxicity increase,[3],-0.782% [at 2.72 µM]
same,"activity change, negative = cytotoxic",[4],-7.09% [at 2.72 µM]
same,"activity change, negative = cytotoxicity",[5],5.82% [at 2.72 µM]
same,"activity change, negative = cytotoxicity",[6],-4.44% [at 2.72 µM]
same,activity change,[7],"0.422% [at 2.72 µM, active compounds read high]"
same,cytotoxicity increase,[9],-8.87% [at 2.72 µM]
COc1ccc(Cc2nccc3cc(OC)c(OC)cc23)cc1OC,Potency,[1],inactive
same,Potency,[2],inactive
same,Potency,[5],4.77 µM (active)
same,Potency,[6],4.77 µM (active)
same,Potency,[7],inactive
same,Potency,[8],inactive
same,Potency,[9],inactive
CCCCC(CC)COC(=O)OOC(C)(C)C (centres undefined),Potency,[1],inactive
same,Potency,[2],inactive
same,Potency,[3],inactive
same,Potency,[4],inactive
same,Potency,[5],inactive
same,Potency,[7],inactive
same,Potency,[8],inactive
same,Potency,[9],inactive
CC(=O)C(Cl)C(=O)N(C)C (centres undefined),Potency,[10],inactive
same,Potency,[2],inactive
same,Potency,[3],inactive
same,Potency,[4],inactive
same,Potency,[5],inactive
same,Potency,[6],inactive
same,Potency,[7],inactive
same,Potency,[8],inactive
same,Potency,[9],inactive
